Experimental findings from ChEMBL document CHEMBL3988442, “University of Dundee, Small-Polar-MMV Screening Library” (2021) are described below.

For some of these results: Results with a measured potency or affinity are listed apart.

Holding throughout (parameters): scale not given: direction of the effect not stated beside the values
The target of assay [1] is Protein translocase subunit SecA (Escherichia coli (strain K12)) (UniProt P10408). Nature of the assay: Assay to Identify E. coli SecA ATPase Inhibitors. It is filed as functional. The note with it: 30 µM.
The target of assay [2] is T1, Ubiquitin-activating enzyme e1, putative (Leishmania donovani (strain BPK282A1)) (UniProt E9BSI1).
T1 sequence (whole entry): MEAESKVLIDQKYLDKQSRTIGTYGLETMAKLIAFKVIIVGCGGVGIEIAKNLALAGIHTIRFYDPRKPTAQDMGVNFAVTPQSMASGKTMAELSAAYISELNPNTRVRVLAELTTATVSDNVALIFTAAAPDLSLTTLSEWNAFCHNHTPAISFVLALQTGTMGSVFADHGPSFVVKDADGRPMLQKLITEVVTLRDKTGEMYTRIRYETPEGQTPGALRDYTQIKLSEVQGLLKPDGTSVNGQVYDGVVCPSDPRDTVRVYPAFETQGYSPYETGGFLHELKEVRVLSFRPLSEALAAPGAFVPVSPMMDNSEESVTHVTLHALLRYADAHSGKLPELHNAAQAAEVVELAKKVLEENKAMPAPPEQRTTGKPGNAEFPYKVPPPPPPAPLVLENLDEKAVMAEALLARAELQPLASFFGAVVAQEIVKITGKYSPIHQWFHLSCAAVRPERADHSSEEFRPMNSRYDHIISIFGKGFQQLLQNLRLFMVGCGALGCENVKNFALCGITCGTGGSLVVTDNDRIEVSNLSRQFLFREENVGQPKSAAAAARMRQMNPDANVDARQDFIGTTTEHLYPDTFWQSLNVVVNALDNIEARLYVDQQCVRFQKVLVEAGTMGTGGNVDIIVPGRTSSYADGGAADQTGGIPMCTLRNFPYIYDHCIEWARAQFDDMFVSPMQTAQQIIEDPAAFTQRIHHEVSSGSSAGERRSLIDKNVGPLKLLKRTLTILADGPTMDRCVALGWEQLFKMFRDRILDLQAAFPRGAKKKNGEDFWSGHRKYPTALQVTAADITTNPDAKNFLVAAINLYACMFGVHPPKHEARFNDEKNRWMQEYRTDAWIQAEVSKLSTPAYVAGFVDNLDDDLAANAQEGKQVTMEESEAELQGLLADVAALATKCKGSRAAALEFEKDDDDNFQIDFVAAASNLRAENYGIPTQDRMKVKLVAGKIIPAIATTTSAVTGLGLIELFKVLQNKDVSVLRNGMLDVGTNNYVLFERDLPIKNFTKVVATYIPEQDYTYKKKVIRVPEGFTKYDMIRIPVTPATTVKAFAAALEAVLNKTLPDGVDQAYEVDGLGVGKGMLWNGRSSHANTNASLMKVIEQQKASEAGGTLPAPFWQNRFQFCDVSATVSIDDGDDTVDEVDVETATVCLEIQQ
Nature of the assay: Leishmania donovani Ubiquitin Activating Enzyme (LdE1). Particulars: 30 µM. The class given is functional.

In assay [3] the target is AMP-activated protein kinase, AMPK (Homo sapiens) (UniProt P54646+O43741+P54619+Q9UGJ0+Q9Y478+Q13131+Q9UGI9). Description: AMP-dependent Kinase enzyme assay. An in vitro enzyme assay that detects ADP turnover that is directly proportional to AMPK activity. This uses naive AMPK that is activated during the assay with MK-8722. The class given is functional. The note with it: 30 µM.

In assay [4] the target is Sialic acid-binding Ig-like lectin 9 (Homo sapiens) (UniProt Q9Y336). Description: Hs-Siglec9 ALPHAscreen SOP 20170721. The note with it: 10 µM. In general terms: In Alpha technology, singlet oxygen from a donor bead excites a nearby acceptor bead.
The test system of the next assay is Trypanosoma cruzi. Nature of the assay: Trypanosoma cruzi phosphomannomutase and mannose-1-phosphate guanylyltransferase assay. The note with it: 10 µM. It is filed as functional.
Assay [5] has as its target T2, Arginase-2, mitochondrial (Homo sapiens) (UniProt P78540).
T2 sequence (whole entry): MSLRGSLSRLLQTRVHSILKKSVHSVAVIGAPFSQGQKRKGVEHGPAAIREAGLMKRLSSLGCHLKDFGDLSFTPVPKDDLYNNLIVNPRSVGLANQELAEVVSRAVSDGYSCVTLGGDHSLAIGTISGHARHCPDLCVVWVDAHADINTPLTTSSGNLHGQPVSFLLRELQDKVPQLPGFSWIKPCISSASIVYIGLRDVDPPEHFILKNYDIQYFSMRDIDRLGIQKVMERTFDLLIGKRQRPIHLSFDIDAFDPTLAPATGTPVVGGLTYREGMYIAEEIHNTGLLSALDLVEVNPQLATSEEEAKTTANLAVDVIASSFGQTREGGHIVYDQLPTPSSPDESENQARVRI
Description: in vitro enzyme assay to detect the production of urea directly proportional to the activity of Arginase II. Also: in the data most compounds retested in dose-response had high values. The class given is functional. Particulars: 33.3 µM.

The target in assay [6] is T3, Proteasome subunit beta (Trypanosoma cruzi) (UniProt O96673).
T3 sequence (whole entry): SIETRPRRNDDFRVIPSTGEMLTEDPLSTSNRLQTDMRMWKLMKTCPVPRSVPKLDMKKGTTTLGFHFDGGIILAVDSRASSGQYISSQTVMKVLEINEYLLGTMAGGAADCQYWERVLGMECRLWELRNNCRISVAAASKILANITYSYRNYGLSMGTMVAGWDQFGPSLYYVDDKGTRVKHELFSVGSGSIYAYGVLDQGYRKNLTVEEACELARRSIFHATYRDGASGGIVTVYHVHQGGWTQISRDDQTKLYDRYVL
Description: Trypanosoma cruzi proteasome chymotrypsin-like activity (TcProtChymo) assay. Also: in the data most compounds retested in dose-response had high values. It is filed as functional. Particulars: 9.37 µM.

A further assay is filed under the species Homo sapiens. Nature of the assay: To identify inhibition of the IFN signalling (Jak-Stat) pathway via expression of an eGFP reporter gene under the control of an IFN-stimulated response element (ISRE) containing MxA promoter. The note with it: 30 µM. It is filed as functional. On the technique in general: Reporter assays use an easily measured gene product as a stand-in for the process of interest.

Assay [7] has as its target T4, Tyrosyl-tRNA synthetase, putative (Trypanosoma cruzi (strain CL Brener)) (UniProt Q4DSP6).
T4 sequence (whole entry): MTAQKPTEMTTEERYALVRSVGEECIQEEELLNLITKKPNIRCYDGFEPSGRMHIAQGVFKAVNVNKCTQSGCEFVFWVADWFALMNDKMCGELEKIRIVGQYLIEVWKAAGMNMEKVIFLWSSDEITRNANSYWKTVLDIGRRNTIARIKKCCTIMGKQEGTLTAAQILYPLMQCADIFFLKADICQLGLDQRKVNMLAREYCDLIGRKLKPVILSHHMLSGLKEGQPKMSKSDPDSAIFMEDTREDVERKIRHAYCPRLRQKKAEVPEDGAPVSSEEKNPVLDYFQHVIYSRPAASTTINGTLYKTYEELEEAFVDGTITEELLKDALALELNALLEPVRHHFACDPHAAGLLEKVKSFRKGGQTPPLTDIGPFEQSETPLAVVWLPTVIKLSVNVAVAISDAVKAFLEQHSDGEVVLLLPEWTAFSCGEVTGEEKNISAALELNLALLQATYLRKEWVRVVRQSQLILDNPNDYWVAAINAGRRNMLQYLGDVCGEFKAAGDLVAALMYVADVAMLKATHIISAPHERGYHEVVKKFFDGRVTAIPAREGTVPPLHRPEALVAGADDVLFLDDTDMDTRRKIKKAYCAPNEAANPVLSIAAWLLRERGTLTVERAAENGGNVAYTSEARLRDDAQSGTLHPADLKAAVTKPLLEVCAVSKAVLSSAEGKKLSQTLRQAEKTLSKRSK
Description: Trypanosoma cruzi tyrosyl tRNA synthetase (TcYRS) _High Tyrosine SOP. Also: in the data most compounds retested in dose-response had high values. It is filed as functional. Particulars: 30 µM.

The target in assay [8] is T4, Tyrosyl-tRNA synthetase, putative (Trypanosoma cruzi (strain CL Brener)). Description: Trypanosoma cruzi tyrosyl tRNA synthetase (TcYRS) SOP. It is filed as functional. The note with it: 30 µM.
In assay [9] the target is Chromo domain-containing protein 1 (Saccharomyces cerevisiae (strain ATCC 204508 / S288c) (Baker's yeast)) (UniProt P32657). Description: ScCHD-1 Enzyme Inhibition Assay. Also: in the data most compounds retested in dose-response had high values. It is filed as functional. The note with it: 30 µM.
Chromo domain-containing protein 1 (Saccharomyces cerevisiae (strain ATCC 204508 / S288c) (Baker's yeast)), sequence (P32657 whole entry, the tested form may be a part): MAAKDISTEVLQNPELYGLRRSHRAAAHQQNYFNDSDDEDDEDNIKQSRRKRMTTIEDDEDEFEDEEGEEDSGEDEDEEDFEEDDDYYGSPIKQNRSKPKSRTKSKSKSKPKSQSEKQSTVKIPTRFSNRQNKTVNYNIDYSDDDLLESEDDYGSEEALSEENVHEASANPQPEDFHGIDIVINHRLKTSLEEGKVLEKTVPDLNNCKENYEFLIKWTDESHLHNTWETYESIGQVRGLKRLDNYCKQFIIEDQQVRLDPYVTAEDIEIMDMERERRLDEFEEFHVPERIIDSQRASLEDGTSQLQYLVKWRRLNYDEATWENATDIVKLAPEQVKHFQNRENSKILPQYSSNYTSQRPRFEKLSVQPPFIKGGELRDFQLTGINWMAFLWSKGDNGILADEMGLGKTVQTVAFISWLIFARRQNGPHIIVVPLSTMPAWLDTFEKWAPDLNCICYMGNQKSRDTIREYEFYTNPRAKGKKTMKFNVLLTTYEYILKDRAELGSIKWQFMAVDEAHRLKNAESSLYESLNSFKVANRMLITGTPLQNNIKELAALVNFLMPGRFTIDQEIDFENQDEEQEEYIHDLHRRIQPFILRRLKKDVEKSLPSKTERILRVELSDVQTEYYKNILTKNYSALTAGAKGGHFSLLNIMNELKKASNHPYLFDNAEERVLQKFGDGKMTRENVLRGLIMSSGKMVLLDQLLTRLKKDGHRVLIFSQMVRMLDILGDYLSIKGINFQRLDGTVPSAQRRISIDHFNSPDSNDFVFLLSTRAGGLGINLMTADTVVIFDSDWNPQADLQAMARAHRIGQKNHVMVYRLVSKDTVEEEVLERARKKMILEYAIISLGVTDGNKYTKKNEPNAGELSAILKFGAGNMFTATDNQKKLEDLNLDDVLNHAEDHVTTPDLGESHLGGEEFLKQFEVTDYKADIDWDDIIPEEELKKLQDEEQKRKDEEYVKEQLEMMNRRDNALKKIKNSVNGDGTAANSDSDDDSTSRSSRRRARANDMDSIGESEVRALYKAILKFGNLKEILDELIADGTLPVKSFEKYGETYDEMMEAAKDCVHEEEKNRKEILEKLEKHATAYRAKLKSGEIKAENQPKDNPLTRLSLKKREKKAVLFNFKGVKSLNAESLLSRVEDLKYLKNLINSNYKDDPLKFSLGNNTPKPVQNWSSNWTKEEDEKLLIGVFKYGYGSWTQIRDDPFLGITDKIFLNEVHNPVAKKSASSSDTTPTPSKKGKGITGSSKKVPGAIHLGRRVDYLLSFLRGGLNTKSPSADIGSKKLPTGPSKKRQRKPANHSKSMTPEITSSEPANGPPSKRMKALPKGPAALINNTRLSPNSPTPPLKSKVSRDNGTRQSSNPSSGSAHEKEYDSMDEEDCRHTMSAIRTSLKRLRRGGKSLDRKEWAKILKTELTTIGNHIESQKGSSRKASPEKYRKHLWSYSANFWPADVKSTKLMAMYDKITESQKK

Sialic acid-binding Ig-like lectin 9 (Homo sapiens), sequence (Q9Y336 whole entry): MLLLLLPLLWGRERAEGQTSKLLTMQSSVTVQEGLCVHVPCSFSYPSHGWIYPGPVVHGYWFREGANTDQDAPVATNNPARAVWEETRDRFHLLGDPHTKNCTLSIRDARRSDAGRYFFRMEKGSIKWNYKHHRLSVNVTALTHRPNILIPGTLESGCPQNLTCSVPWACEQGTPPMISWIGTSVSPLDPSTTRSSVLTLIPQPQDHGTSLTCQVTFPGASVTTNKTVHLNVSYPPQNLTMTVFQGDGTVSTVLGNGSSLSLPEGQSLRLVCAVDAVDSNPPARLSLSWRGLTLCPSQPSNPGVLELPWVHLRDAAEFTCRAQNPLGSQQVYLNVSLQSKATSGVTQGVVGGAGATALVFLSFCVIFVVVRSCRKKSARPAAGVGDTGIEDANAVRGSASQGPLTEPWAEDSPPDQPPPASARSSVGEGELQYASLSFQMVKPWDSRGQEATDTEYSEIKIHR
Protein translocase subunit SecA (Escherichia coli (strain K12)), sequence (P10408 whole entry): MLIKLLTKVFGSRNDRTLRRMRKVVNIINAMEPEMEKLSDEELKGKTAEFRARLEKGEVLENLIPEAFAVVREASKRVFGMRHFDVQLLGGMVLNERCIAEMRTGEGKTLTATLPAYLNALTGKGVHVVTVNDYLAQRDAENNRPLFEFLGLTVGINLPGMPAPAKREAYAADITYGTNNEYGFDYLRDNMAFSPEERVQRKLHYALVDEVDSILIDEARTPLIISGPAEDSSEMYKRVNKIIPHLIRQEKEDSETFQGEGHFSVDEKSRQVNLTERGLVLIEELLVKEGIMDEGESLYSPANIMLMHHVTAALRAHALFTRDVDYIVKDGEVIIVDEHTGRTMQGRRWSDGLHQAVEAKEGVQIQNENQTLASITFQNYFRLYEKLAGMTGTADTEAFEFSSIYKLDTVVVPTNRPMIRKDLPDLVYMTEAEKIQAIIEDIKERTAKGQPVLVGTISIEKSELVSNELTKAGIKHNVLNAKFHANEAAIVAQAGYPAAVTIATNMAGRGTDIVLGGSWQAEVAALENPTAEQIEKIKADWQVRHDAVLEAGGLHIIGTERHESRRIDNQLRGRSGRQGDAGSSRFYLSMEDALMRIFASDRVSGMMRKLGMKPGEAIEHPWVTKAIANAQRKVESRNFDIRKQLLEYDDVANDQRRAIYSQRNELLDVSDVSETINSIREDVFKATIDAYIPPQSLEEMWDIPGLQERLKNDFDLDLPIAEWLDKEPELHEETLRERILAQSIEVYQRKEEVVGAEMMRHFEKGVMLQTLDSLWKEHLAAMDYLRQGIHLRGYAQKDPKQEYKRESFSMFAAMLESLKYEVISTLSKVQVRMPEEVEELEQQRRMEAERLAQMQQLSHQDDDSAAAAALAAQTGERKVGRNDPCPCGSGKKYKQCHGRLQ

Regarding `COC(=O)c1cccc(C(=O)N2CCN(c3ccccc3F)CC2)n1`, the Percent Effect was -5.05% in assay [1]; 20.8% in [2]; -7.33% in assay [3]; -10.6% in assay [4]; 7.59% in the assay on Trypanosoma cruzi; 1.94% in assay [5]. Also, the Percent Effect in [6] was 13.9%; in the assay listed under Homo sapiens it was 15.5%; in assay [7], 5.29%; in assay [8], 16.7%; in assay [9] it was -10.4%.

As to `O=C(CC1CCCC1)N1CCCC1c1nc(O)cc(-c2ccccn2)n1` (stereo not drawn), the Percent Effect in assay [1] was -6.13%; in assay [2], 20.3%; in assay [3], 1.3%; in assay [4], 16.7%; with Trypanosoma cruzi it was -0.395%; in assay [5], -4.41%. For the same compound, the Percent Effect in assay [6] is 13.9%; in the assay listed under Homo sapiens, 1.89%; in [7], 6.45%; in [8], 19.5%; in assay [9], -15.4%.

With `CCN(CC1CN(Cc2ncc(C)o2)CCO1)c1cccnn1` (stereo not drawn), the Percent Effect in assay [1] is -4.91%; in assay [2], -2.67%; in assay [3], -8.97%; in [4], 2.4%; with Trypanosoma cruzi, 5.16%; in assay [5], 2.6%. For the same compound, the Percent Effect in assay [6] was 12.2%; in the assay listed under Homo sapiens, 12%; in [7], 7.1%; in [8], 6.17%; in assay [9], -0.756%.

On to `CCCOCCN1CCC2(CC1)CC(c1ccccc1)C(=O)N2C` (stereo not drawn), for which the Percent Effect was 6.56% in assay [1]; 5.33% in assay [2]; -0.289% in assay [3]; -1.03% in [4]; -9.45% in the assay on Trypanosoma cruzi; -4.69% in assay [5]. In addition, the Percent Effect in [6] is 18.8%; in the assay filed under Homo sapiens it was 48.6%; in [7] it was -2.73%; in assay [8], 1.24%; in [9], -5.61%.

For `CCCc1cc(C(=O)N(C)Cc2cnc3ccccc3n2)n(C)n1`, the Percent Effect in assay [1] is -7.11%; in assay [2], 5.2%; in assay [3] it was 2.82%; in assay [4] it was 6.76%; with Trypanosoma cruzi it was 2.06%; in [5], 11%. Further, the Percent Effect in assay [6] worked out at 8.82%; in the assay listed under Homo sapiens, 7.96%; in assay [7], 7.53%; in assay [8], 11.1%; in [9] it was 2.1%.

As for `CCOc1cc(C)nc(N2CCN(Cc3nccn3C)CC2)n1`, the Percent Effect in assay [1] is 0.029%; in [2], 4.17%; in assay [3], -6.46%; in assay [4], 13.8%; with Trypanosoma cruzi, 0.875%; in assay [5] it was 12.4%. Moreover, the Percent Effect in assay [6] was 11.2%; in the assay filed under Homo sapiens it was 4.49%; in assay [7] it was 5.26%; in assay [8], 7.69%; in assay [9], -4.66%.

Turning to `Cc1nn(C)c(N2CCOCC2)c1CNC1CCc2ccccc2C1` (stereo not drawn), the Percent Effect is -2.57% in assay [1]; 15.2% in assay [2]; -15% in assay [3]; 9.25% in assay [4]; 3.12% in the assay on Trypanosoma cruzi; -2.28% in [5]. Further, the Percent Effect in assay [6] was -2.87%; in the assay listed under Homo sapiens it was 8.26%; in [7], 9.36%; in [8], 16.5%; in [9] it was -4.44%.

For the compound `CC1CCN(Cc2cnc(S(=O)(=O)CC3CC3)n2CC2CCCO2)CC1` (stereo not drawn), the Percent Effect in assay [1] is -4.08%; in [2], -4.17%; in assay [3], 9.77%; in [4], 0.164%; with Trypanosoma cruzi, -3.21%; in assay [5], -2.65%. Further, the Percent Effect in assay [6] was 0.877%; in the assay filed under Homo sapiens, 4.06%; in assay [7], -1.05%; in assay [8], -7.69%; in assay [9], 5.99%.
